Test results from PubChem BioAssay (NCATS).
Records with an inconclusive call do not appear. Entries that show only a call come without a potency. Activity calls are given as the source filed them. Calls come from the whole dose curve; as a rule, active = well fitted curve in the direction sought with a large enough effect; inconclusive = small, poorly fitted or top-dose-only effect, or another doubt; inactive = no such curve, though single readings can be large; an effect the other way counts as inactive or inconclusive.

How the values were obtained:
[1] = biological target: Aldehyde dehydrogenase, mitochondrial (Homo sapiens) (UniProt P05091); assay: qHTS for Inhibitors of the Aldehyde Dehydrogenase Family (ALDH2) Primary screen (AID 2061308); note: nearly all actives have a fitted effect of over 55% in size
[2] = biological target: Retinaldehyde dehydrogenase 3 (Homo sapiens) (UniProt P47895); assay: qHTS for Inhibitors of the Aldehyde Dehydrogenase Family (ALDH1A3) Primary screen (AID 2061315)

Structure (SMILES) | Potency [1] | Potency [2]
Cc1cnc(-c2ccccc2C(C)C)nc1NCc1cccnc1 | inactive | inactive
O=C(NC1CCCc2c1cnn2-c1ccc(F)cc1F)c1ccc(C2(C(F)(F)F)N=N2)cc1 (configuration not stated) | inactive | inactive
COc1nccc(-c2nc(Nc3ccc(F)c(F)c3)c3ccccc3n2)c1Cl | inactive | inactive
CC(=O)c1cccc(NC(=O)Nc2nnc(-c3ccncc3)s2)c1 | inactive | inactive
O=[N+]([O-])c1ccccc1-c1nc(NCc2ccc(-c3cccnc3)cc2)c2ccccc2n1 | inactive | inactive
Cc1cc2c(s1)c1cnn(Cc3ccc(Br)cc3)c(=O)c1n2C | inactive | inactive
